What was measured:
Experiment in all cases: PBM binding z-score (relative to random genomic background probes); higher = stronger binding; sequences stand for … in GC…GCGATTGACAGCGTAGAATGAAGG
[1] = tested on: FXR:RXRa (NR concentration 270 nM, RXRa partner concentration 90 nM)
How it was run: (§1)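 Binding z-scores take random background probes as their reference. They come from custom Agilent 4×180K protein-binding microarrays incubated 1 h with ligand-free nuclear receptor dimers, with antibodies against each partner (one per run) detecting binding. Scanned fluorescence was regression-normalized.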

[2] = tested on: LXRa:RXRa (NR concentration 270 nM, RXRa partner concentration 90 nM)
How it was run: as §1

[3] = tested on: LXRa homodimer (NR concentration 270 nM)
How it was run: as §1

[4] = tested on: LXRb:RXRa (NR concentration 270 nM, RXRa partner concentration 90 nM)
How it was run: as §1

[5] = tested on: LXRb homodimer (NR concentration 270 nM)
How it was run: as §1

[6] = tested on: PPARa:RXRa (NR concentration 270 nM, RXRa partner concentration 90 nM)
How it was run: as §1

[7] = tested on: PPARg:RXRa (NR concentration 180 nM, RXRa partner concentration 90 nM)
How it was run: as §1

[8] = tested on: PPARg:RXRa 270nM:90nM, anti-RXR (NR concentration 270 nM, RXRa partner concentration 90 nM)
How it was run: as §1

[9] = tested on: PPARg:RXRa 30nM:10nM, anti-RXR (NR concentration 30 nM, RXRa partner concentration 10 nM)
How it was run: as §1

[10] = tested on: PPARg:RXRa 90nM:30nM, anti-RXR (NR concentration 90 nM, RXRa partner concentration 30 nM)
How it was run: as §1

[11] = tested on: PPARg:RXRa DBDmut IVT, anti-RXR (DBD mutation: RXRa K156A/R161A, NR concentration 270 nM, RXRa partner concentration 90 nM)
How it was run: as §1

[12] = tested on: PPARg:RXRa IVT, anti-PPARg (NR concentration 270 nM, RXRa partner concentration 90 nM)
How it was run: as §1

[13] = tested on: PPARg DBDmut:RXRa IVT, anti-PPARg (DBD mutation: PPARg1 K132A/R137A, NR concentration 270 nM, RXRa partner concentration 90 nM)
How it was run: as §1

[14] = tested on: PPARg DBDmut IVT, anti-PPARg (DBD mutation: PPARg1 K132A/R137A, NR concentration 270 nM)
How it was run: as §1

[15] = tested on: PPARg homodimer (NR concentration 180 nM)
How it was run: as §1

[16] = tested on: PXR:RXRa (NR concentration 270 nM, RXRa partner concentration 90 nM)
How it was run: as §1

[17] = tested on: PXR homodimer (NR concentration 270 nM)
How it was run: as §1

[18] = tested on: RARa:RXR (NR concentration 270 nM, RXRa partner concentration 90 nM)
How it was run: as §1

[19] = tested on: RARa homodimer (NR concentration 270 nM)
How it was run: as §1

[20] = tested on: RARb:RXRa (NR concentration 270 nM, RXRa partner concentration 90 nM)
How it was run: as §1

## TCATATAGGTAAAAGGTGGAAGTCGGTGTGGTAA
[1]
  PBM binding z-score: 0.924
[2]
  PBM binding z-score: 0.974
[3]
  PBM binding z-score: 0.29
[4]
  PBM binding z-score: 1.22
[5]
  PBM binding z-score: 0.619
[6]
  PBM binding z-score: 3.71
[7]
  PBM binding z-score: 6.89
[8]
  PBM binding z-score: 7.1
[9]
  PBM binding z-score: 6.28
[10]
  PBM binding z-score: 7.79
[11]
  PBM binding z-score: 5.75
[12]
  PBM binding z-score: 3.56
[13]
  PBM binding z-score: 0.901
[14]
  PBM binding z-score: 0.975
[15]
  PBM binding z-score: 2.35
[16]
  PBM binding z-score: 0.586
[17]
  PBM binding z-score: 0.623
[18]
  PBM binding z-score: 1.18
[19]
  PBM binding z-score: 1.17
[20]
  PBM binding z-score: 0.885

## TAGCCTAGGTCAGAGCGGGCCAGTATACGCTATA
[1]
  PBM binding z-score: 1.24
[2]
  PBM binding z-score: 0.815
[3]
  PBM binding z-score: -0.692
[4]
  PBM binding z-score: 0.501
[5]
  PBM binding z-score: -1.17
[6]
  PBM binding z-score: 1.42
[7]
  PBM binding z-score: 0.573
[8]
  PBM binding z-score: 0.718
[9]
  PBM binding z-score: -0.359
[10]
  PBM binding z-score: 0.201
[11]
  PBM binding z-score: 0.635
[12]
  PBM binding z-score: 1.65
[13]
  PBM binding z-score: -0.73
[14]
  PBM binding z-score: -0.204
[15]
  PBM binding z-score: 0.133
[16]
  PBM binding z-score: 0.376
[17]
  PBM binding z-score: -0.362
[18]
  PBM binding z-score: 0.867
[19]
  PBM binding z-score: -1.12
[20]
  PBM binding z-score: 2.85

## TAGCCTAGGTCAGTCAGGGGCCAGTATAGAAAGC
[1]
  PBM binding z-score: 1.42
[2]
  PBM binding z-score: 0.48
[3]
  PBM binding z-score: -0.418
[4]
  PBM binding z-score: 0.85
[5]
  PBM binding z-score: -0.405
[6]
  PBM binding z-score: 1.46
[7]
  PBM binding z-score: 0.583
[8]
  PBM binding z-score: 1.04
[9]
  PBM binding z-score: -0.0718
[10]
  PBM binding z-score: 0.829
[11]
  PBM binding z-score: 0.759
[12]
  PBM binding z-score: 1.71
[13]
  PBM binding z-score: 0.0282
[14]
  PBM binding z-score: -0.431
[15]
  PBM binding z-score: 0.236
[16]
  PBM binding z-score: 0.48
[17]
  PBM binding z-score: -0.639
[18]
  PBM binding z-score: 1.32
[19]
  PBM binding z-score: -0.63
[20]
  PBM binding z-score: 3.21

## GGAACGAGGGCAAGATGATAGCAGAGTTTGATGG
[1]
  PBM binding z-score: 0.506
[2]
  PBM binding z-score: 0.313
[3]
  PBM binding z-score: -0.287
[4]
  PBM binding z-score: 0.0342
[5]
  PBM binding z-score: -0.415
[6]
  PBM binding z-score: 1.25
[7]
  PBM binding z-score: 1.39
[8]
  PBM binding z-score: 0.84
[9]
  PBM binding z-score: 0.0817
[10]
  PBM binding z-score: 0.398
[11]
  PBM binding z-score: 3.59
[12]
  PBM binding z-score: 2.4
[13]
  PBM binding z-score: -0.698
[14]
  PBM binding z-score: -0.398
[15]
  PBM binding z-score: 0.136
[16]
  PBM binding z-score: 0.418
[17]
  PBM binding z-score: 0.432
[18]
  PBM binding z-score: 0.145
[19]
  PBM binding z-score: 0.345
[20]
  PBM binding z-score: 2.19

## TCTCGGAGGACACGAAAGGTCGGAGCTCGACATC
[1]
  PBM binding z-score: 1.02
[2]
  PBM binding z-score: 1.14
[3]
  PBM binding z-score: -0.0519
[4]
  PBM binding z-score: 0.48
[5]
  PBM binding z-score: -0.636
[6]
  PBM binding z-score: 1.51
[7]
  PBM binding z-score: 0.269
[8]
  PBM binding z-score: 1.36
[9]
  PBM binding z-score: 1.93
[10]
  PBM binding z-score: 1.73
[11]
  PBM binding z-score: 1.24
[12]
  PBM binding z-score: 0.486
[13]
  PBM binding z-score: -0.405
[14]
  PBM binding z-score: -0.523
[15]
  PBM binding z-score: 0.582
[16]
  PBM binding z-score: 1.38
[17]
  PBM binding z-score: -0.652
[18]
  PBM binding z-score: 1.61
[19]
  PBM binding z-score: -0.809
[20]
  PBM binding z-score: 2.56

## ATCGAAAGGTCGAGGCGAGTATAGAGAAAGGGAA
[1]
  PBM binding z-score: 3.71
[2]
  PBM binding z-score: 3.01
[3]
  PBM binding z-score: -0.542
[4]
  PBM binding z-score: 2.24
[5]
  PBM binding z-score: 0.308
[6]
  PBM binding z-score: 4.47
[7]
  PBM binding z-score: 2.71
[8]
  PBM binding z-score: 2.86
[9]
  PBM binding z-score: 0.749
[10]
  PBM binding z-score: 1.52
[11]
  PBM binding z-score: 0.108
[12]
  PBM binding z-score: 1.14
[13]
  PBM binding z-score: 0.481
[14]
  PBM binding z-score: 0.208
[15]
  PBM binding z-score: 0.98
[16]
  PBM binding z-score: 2.11
[17]
  PBM binding z-score: 0.0659
[18]
  PBM binding z-score: 2.71
[19]
  PBM binding z-score: 0.203
[20]
  PBM binding z-score: 3.86

## TCATATAGGTACTACAGGTGAAAGTCGGCATCTA
[1]
  PBM binding z-score: 0.842
[2]
  PBM binding z-score: 1.92
[3]
  PBM binding z-score: 0.924
[4]
  PBM binding z-score: 1.03
[5]
  PBM binding z-score: 0.0353
[6]
  PBM binding z-score: 1.4
[7]
  PBM binding z-score: 0.768
[8]
  PBM binding z-score: 2.18
[9]
  PBM binding z-score: 3.93
[10]
  PBM binding z-score: 2.89
[11]
  PBM binding z-score: 2.86
[12]
  PBM binding z-score: 1.16
[13]
  PBM binding z-score: 0.618
[14]
  PBM binding z-score: 1.02
[15]
  PBM binding z-score: 0.506
[16]
  PBM binding z-score: 0.663
[17]
  PBM binding z-score: 0.0757
[18]
  PBM binding z-score: 0.847
[19]
  PBM binding z-score: 0.606
[20]
  PBM binding z-score: 0.472

Reference: the supplement of paper PMC6555819
